Measured values as given in PubChem BioAssay (NCI).
The panel holds about 83,000 compounds, 20% with a hit somewhere; the sample as a whole holds those more often.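 In brief: 96-well plates, 48 h treatment, single concentration, percent growth endpoint.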 A number with no mark means an inactive call. The source made the active and inactive calls. How the source made its calls: active means growth percent below 10; inactive means the rest.

How the values were obtained:
Assay in all cases: NCI-60 one-dose screen, 48 h (100 = growth as untreated, 0 = no growth, -100 = all killed)
Details in all cases: 10 µM unless noted
DU-145 prostate = tested on: DU-145 prostate
K-562 leukemia = tested on: K-562 leukemia
MALME-3M melanoma = tested on: MALME-3M melanoma
MDA-MB-231 breast = tested on: MDA-MB-231 breast
RXF 393 renal = tested on: RXF 393 renal
SF-268 CNS = tested on: SF-268 CNS
SF-295 CNS = tested on: SF-295 CNS
SF-539 CNS = tested on: SF-539 CNS
UACC-257 melanoma = tested on: UACC-257 melanoma
M14 melanoma = tested on: M14 melanoma
HT29 colon = tested on: HT29 colon
SNB-75 CNS = tested on: SNB-75 CNS
SNB-19 CNS = tested on: SNB-19 CNS
U251 CNS = tested on: U251 CNS
PC-3 prostate = tested on: PC-3 prostate
SK-MEL-5 melanoma = tested on: SK-MEL-5 melanoma
UACC-62 melanoma = tested on: UACC-62 melanoma
LOX IMVI melanoma = tested on: LOX IMVI melanoma
SK-MEL-28 melanoma = tested on: SK-MEL-28 melanoma

Structure (SMILES) | growth (DU-145 prostate) | growth (K-562 leukemia) | growth (MALME-3M melanoma) | growth (MDA-MB-231 breast) | growth (RXF 393 renal) | growth (SF-268 CNS) | growth (SF-295 CNS) | growth (SF-539 CNS) | growth (UACC-257 melanoma) | growth (M14 melanoma) | growth (HT29 colon) | growth (SNB-75 CNS) | growth (SNB-19 CNS) | growth (U251 CNS) | growth (PC-3 prostate) | growth (SK-MEL-5 melanoma) | growth (UACC-62 melanoma) | growth (LOX IMVI melanoma) | growth (SK-MEL-28 melanoma)
CC(C)CCNCC(C)(C)O | 118% | 109% | 121% | 116% | 117% | 106% | 111% | 101% | 102% | 110% | 103% | 90.3% | 109% | 104% | 98.6% | 113% | 111% | 101% | 122%
COc1ccc(N(c2nc(-c3ccc([N+](=O)[O-])cc3)cs2)C(C)C)cc1 | 86.1% | 55.1% | 94.6% | 73.9% | 102% | 83.5% | 89.8% | 88.7% | 80.5% | 89.9% | 97.2% | 103% | 89.9% | 90.3% | 84% | 78.9% | 68.4% | 80.9% | 103%
C#C[C@]1(O)CC[C@H]2[C@@H]3CC=C4c5nc(Nc6ccccc6[N+](=O)[O-])sc5CC[C@]4(C)[C@H]3CC[C@@]21C | 55.3% | 8.86% (active) | 51.7% | 52.4% | -44% (active) | 52.8% | -46.1% (active) | -31.5% (active) | 73% | -23.1% (active) | 55.7% | 17.9% | 76.6% | 39.7% | 41.8% | 60.6% | 67.8% | 73.1% | 62.1%
C=C(C)[C@@H]1CC[C@]2(C(=O)NCCNCCNCCN)CC[C@]3(C)[C@H](CC[C@@H]4[C@@]5(C)CC[C@H](O)C(C)(C)[C@@H]5CC[C@]43C)[C@@H]12 | -8.34% [100 µM] (active) | -15.8% [100 µM] (active) | -100% [100 µM] (active) | -56.9% [100 µM] (active) | -82.9% [100 µM] (active) | -31% [100 µM] (active) | -84.7% [100 µM] (active) | -100% [100 µM] (active) | -39.6% [100 µM] (active) | -31% [100 µM] (active) | -39.6% [100 µM] (active) | -79.3% [100 µM] (active) | -74.5% [100 µM] (active) | -71.6% [100 µM] (active) | 1.07% [100 µM] (active) | -90.1% [100 µM] (active) | -100% [100 µM] (active) | -41% [100 µM] (active) | -98.7% [100 µM] (active)
COc1cc2c(c(Br)c1N)-c1cc(Br)c(N)cc1C2=O | 79.1% | 94.9% | 76.7% | 29.2% | 69.9% | 61.6% | 57.2% | 37% | 92.3% | 91.1% | 86.2% | 25.9% | 69.1% | 57.3% | 93.2% | 56.5% | 74.9% | 68.8% | 81.4%
COc1cc2c(cc1OCCCN1CCN(CCCOc3cc4c(cc3OC)C(=O)N3C[C@H](F)C[C@H]3C=N4)CC1)N=C[C@@H]1C[C@@H](F)CN1C2=O | -19.9% (active) | 2.13% (active) | -75.7% (active) | 18.8% | -52.1% (active) | 9.5% (active) | 13.8% | -68.4% (active) | 20.8% | -7.96% (active) | 0.625% (active) | -72.3% (active) | 18.1% | 8.39% (active) | 12.7% | -44.7% (active) | -59.7% (active) | 5.06% (active) | -50.8% (active)
Nc1ccc(NC(=O)c2ccccc2)c2c1C(=O)c1ccccc1C2=O | 98.5% | 105% | 89.5% | 94.7% | 106% | 99.3% | 105% | 103% | 88.8% | 100% | 104% | 76% | 102% | 105% | 87.2% | 94.2% | 101% | 109% | 113%
Cc1ccc(Cn2c(O)c(N=NC(=O)c3ccc(S(N)(=O)=O)cc3)c3ccccc32)cc1 | 107% | 99.2% | 97.1% | 97.2% | 91.2% | 98.6% | 101% | 108% | 98% | 112% | 111% | 92.4% | 100% | 97.8% | 94.5% | 98.5% | 86.7% | 103% | 106%
O=C1NC(=O)C(Cc2ccccc2)(Cc2ccccc2)N1 | 111% | 108% | 109% | 98.4% | 117% | 95.1% | 94.2% | 102% | 105% | 93.9% | 94.1% | 85.2% | 95.2% | 101% | 83.2% | 94.3% | 97% | 89.4% | 119%
[2H]C1([2H])CCN(C(=O)C2CC2)c2cc(NS(=O)(=O)c3ccc(-c4cccc(C(N)=O)c4)cc3)ccc21 | 72% | 20.7% | 39.6% | 42.3% | 48.4% | 51.9% | 19.8% | 23.4% | 47.7% | 86.4% | 13.6% | 11.3% | 41.2% | 29.8% | 34.2% | 15.4% | 21.4% | 39.2% | 43.9%
COc1ccc2c(c1)C(C)Cc1c(Cl)ncnc1N2C (stereo not drawn) | 35.3% | 9.21% (active) | 41.4% | -45.3% (active) | -8.62% (active) | 10.5% | 15.2% | 28% | 13.6% | 12.1% | -3.53% (active) | 2.7% (active) | 27.7% | 15.5% | 11.4% | -83.6% (active) | 0.755% (active) | -69.2% (active) | 14.8%
C=C(C)[C@@H]1CC[C@]2(COCCC#N)CC[C@]3(C)[C@H](CC[C@@H]4[C@@](C)(CCCNCCC#N)[C@H](C(=C)C)CC[C@]43C)[C@@H]12 | 46.4% [100 µM] | 7.57% [100 µM] (active) | -47.8% [100 µM] (active) | 13.9% [100 µM] | -11.8% [100 µM] (active) | 53% [100 µM] | 65.2% [100 µM] | -20% [100 µM] (active) | 27.6% [100 µM] | 32.4% [100 µM] | 2.94% [100 µM] (active) | 40.8% [100 µM] | 59% [100 µM] |  | 20.1% [100 µM] | 2.58% [100 µM] (active) | 29.8% [100 µM] | -74.4% [100 µM] (active) | -37.3% [100 µM] (active)
C=C(C)[C@@H]1CC[C@]2(C)[C@H](C(=O)C=C3[C@@H]4C[C@](C)(C(=O)N5CCN(C)CC5)CC[C@]4(C)CC[C@]32C)[C@@]1(C)CCC#N | -51.6% [100 µM] (active) | -4.62% [100 µM] (active) | -86.5% [100 µM] (active) | -92.4% [100 µM] (active) | -86.4% [100 µM] (active) | -76.2% [100 µM] (active) | -88% [100 µM] (active) | -92% [100 µM] (active) | -77.1% [100 µM] (active) | -62.6% [100 µM] (active) | -53.2% [100 µM] (active) | -92.2% [100 µM] (active) | -95.8% [100 µM] (active) |  | -65.9% [100 µM] (active) | -94.6% [100 µM] (active) | -88.9% [100 µM] (active) | -93.6% [100 µM] (active) | -90.1% [100 µM] (active)
N/C(=N\c1nc2ccccc2[nH]1)NC(=O)Cc1cccc2ccccc12 | 92.8% | 107% | 68.3% | 84.6% | 92% | 86.5% | 98.7% | 91.3% | 6.29% (active) | 107% | 83.5% | 87.5% | 87.6% | 80.6% | 80% | 82.2% | 81.8% | 81.4% | 86.9%
O=C1C(Cl)=C(Nc2ccc3cn[nH]c3c2)C(=O)c2ccccc21 | -100% (active) | -50% (active) | -88.7% (active) | -50.3% (active) | -95.9% (active) | -98.7% (active) | 5.88% (active) | 10.5% | 19.3% | -83.8% (active) | -66.9% (active) | -84.5% (active) | 76.5% | -93.2% (active) | -42% (active) | -99.5% (active) | -97.9% (active) | -87.5% (active) | -97.7% (active)
